Among the data in PubChem BioAssay AID2314 (National Center for Advancing Translational Sciences (NCATS), 2010) are max response values, retold here.

SMILES strings stand for the structures. Values joined by “and” are separate entries in the source; they are usually repeats but may differ in a detail not shown here. Equal entries are not always repeated. The campaign covered roughly 300,000 compounds. About 37,000 (12%) were called active. No stated cut-off is given here; in the data, active means max response mostly above about 13% (no sharp cut-off); inactive means mostly below about 14%. The list comes from a sample in which actives are over-represented; it also holds similar structures and randomly drawn compounds.

A short description of this assay: Cycloheximide Counterscreen for Small Molecule Inhibitors of Shiga Toxin. Further: read at 38.3 µM for the half of the compounds with a filed dose; 0% is about no effect. The note with it: cell reporter, cycloheximide protein synthesis inhibition counterscreen; active compounds read high. In general terms: The purpose of a counterscreen is to sort out artefacts and off-target activity.
On to `COc1ccc(-c2nnc3ccc(SCc4ccccc4)nn23)cc1`, for which the max response is -1.33% (inactive).
In the case of `Cc1ccc(S(=O)(=O)N(CC(O)CN2C(=O)NC(C)(C)C2=O)c2cccc([N+](=O)[O-])c2)cc1` (stereo unspecified), the max response was -3.67% (inactive).
With `O=c1c(-c2ccc(Cl)cc2)[n+]([O-])c2ccccc2n1OCc1nc2ccccc2[nH]1`, the max response is 24.8% (active).
In the case of `Cc1nn(-c2ccccc2)c(Cl)c1/C=N/NC(=O)c1nn(C)cc1[N+](=O)[O-]` it was 30.2% (active).
With `CC(C)CN(CC(C)C)CC(O)CN(c1ccccc1)S(=O)(=O)c1ccccc1[N+](=O)[O-]` (stereo unspecified), the max response is 3.27% (inactive).
For `Cc1cc(=O)oc2cc(NC(=O)C3CC(=O)N(Cc4ccccc4)C3)ccc12` (stereo unspecified) the value was 5.63% (inactive); for `O=S(=O)(/C=C/c1ccccc1)NCCc1ccccn1`, 10.5% (inactive); for `COc1ccc(-c2onc(C)c2-c2ccc3c(c2)OCCO3)c(O)c1`, -1.9% (inactive).
In the case of `CC(=O)c1cc(-c2ccccc2)n(CC(=O)NC2CCCCC2)c1C` it was -3.63% (inactive); in that of `Cn1ncc(Br)c1C(=O)NCc1cccs1`, 2.99% (inactive); in that of `c1ccc(-c2nc(NCc3ccco3)c3ccccc3n2)cc1`, 16.8% (active).
As for `Cc1ccc(NS(=O)(=O)c2ccc3c(c2)n(C)c(=O)c(=O)n3C)c(C)c1`, the max response was 1.12% (inactive).
For `CCc1ccc2ncc(C(=O)c3ccccc3)c(N3CCOCC3)c2c1`, the max response is 2.65% (inactive).
For the molecule `O=C(CN1CCOCC1)Nc1ccc(NC(=O)CN2CCOCC2)c(Cl)c1`, the max response was -4.13% (inactive).
In the case of `Cc1ccc(C)c(N2CCN(C(=O)CCCn3c(=O)c4cccn4c4cccnc43)CC2)c1`, the max response was -1.51% (inactive).
`COc1ccc(NC2CCCN(C(=O)c3ccncc3)C2)cc1` (stereo unspecified): the max response was -1.48% (inactive).
With `CCOC(=O)N1CCN(C(=O)COCc2cc(-c3ccc4c(c3)OCO4)on2)CC1`, the max response is 9.44% (inactive).
For the molecule `C=CCOc1cccc(CNCc2cccnc2)c1`, the max response was 1.07% (inactive).
As to `COc1cccc(N(CC(=O)NC2CCCC2)C(=O)Cn2nnc(-c3ccc(C)o3)n2)c1`, the max response was -3.92% (inactive).
For `Clc1cccc(-c2nc3nc4ccccc4nc3n2Cc2ccco2)c1` the value was 31.5% (active); for `Cc1ccc(OCCCC(=O)Nc2ccc(S(=O)(=O)Nc3cc(C)nc(C)n3)cc2)cc1`, -2.32% (inactive).
For `O=S(=O)(c1ccc(Cl)cc1)c1nc(-c2ccccc2F)oc1NCCN1CCOCC1` the value was 0.972% (inactive); for `CN(NC(=O)c1ccccc1F)c1nc(C(F)(F)F)nc2ccccc12`, -3.39% (inactive).
For `CCCCOc1ccc(C(=O)N/C(=C/C=C/c2ccccc2)C(=O)N2CCOCC2)cc1` the value was -4.3% (inactive).
For `OC(CNC1CCCC1)COc1ccc(F)cc1` (stereo unspecified), the max response was -1.08% (inactive).
For `CCOC(=O)C(C(=O)OCC)C(C#N)c1ccccc1` (stereo unspecified) the value was -1.71% (inactive); for `O=C(CCCC(=O)N1CCN(c2cccc(Cl)c2)CC1)c1ccccc1`, 19.7% (active).
In the case of `CC(=O)c1cccc(NC(=O)CN2C(=O)c3cccnc3Oc3ccc(Cl)cc32)c1` it was 8.12% (inactive); in that of `O=C(Nc1cccc2ccccc12)c1onc2c1CCCC2`, 43.2% (active); in that of `COC(=O)c1ccc(CNC(=O)C2CCC(=O)N(Cc3cccc(F)c3)C2)cc1` (stereo unspecified), 0.912% (inactive).
In the case of `COC(=O)c1cc(S(=O)(=O)NCC2CCN(Cc3ccc(Cl)cc3)CC2)cn1C`, the max response was -2.79% (inactive).
For `c1ccc(CN2CCC(N=C3NN=C(c4ccc5c(c4)OCCO5)CS3)CC2)cc1` the value was 32.2% (active).
As to `CC(C)NC(=O)C(c1ccc(F)cc1)N(C(=O)CCC(=O)Nc1ccccn1)c1ccccc1F` (stereo unspecified), the max response is -2.11% (inactive).
Turning to `Cc1cc(F)ccc1S(=O)(=O)N1CCCOC1CNC(=O)C(=O)NCCC1=CCCCC1` (stereo unspecified), the max response is -4.9% (inactive).
In the case of `CC(C)(C)NC(=O)COc1ccc(CNc2ccc3[nH]c(=O)[nH]c3c2)cc1` it was -1.49% (inactive).
In the case of `CC1CCCN(CCCNC(=O)CN2C(=O)COc3ccc(S(=O)(=O)N4CCOCC4)cc32)C1` (stereo unspecified) it was -6.25% (inactive).
For `Nc1nonc1-n1nnc(C(=O)N/N=C/c2ccc(Cl)cc2)c1-c1ccc2c(c1)OCO2` the value was -1.92% (inactive); for `COC(=O)C1(C)NC(c2ccc(F)cc2)C2C(=O)N(c3ccccc3)C(=O)C21` (stereo unspecified), -1.89% (inactive).
As for `C/C(=N\NC(=S)Nc1ccc(C)cc1)c1cc2ccccc2o1`, the max response was 20.6% (active).
With `CCn1c(SCC(=O)N/N=C/c2ccncc2)nc2ccccc21`, the max response is -1.38% (inactive).
For `CCn1c(SCc2ccccc2)nc2c(c1=O)SCC2` the value was -1.78% (inactive).
For `Cc1ccc(SC(CC(=O)c2ccc(C(C)(C)C)cc2)C(=O)O)cc1` (stereo unspecified) the value was 7.94% (inactive); for `COc1ccc(S(=O)(=O)Nc2ccc(O)c(Sc3nc4ccccc4s3)c2)cc1`, 1.12% (inactive).
In the case of `O=C(c1cccc(Cl)c1)N1CCN(Cc2ccccc2)CC1` it was 1.6% (inactive); in that of `Cc1ccc(NS(=O)(=O)c2ccc3c(c2)NC(=O)CO3)cc1`, -9.63% (inactive).
Take `CC1CCC(NS(=O)(=O)c2ccc3c(c2)CC(=O)N3)CC1` (stereo unspecified): the max response was 8.83% (inactive).
In the case of `O=C(c1ccc(F)cc1)N1CCCC(C(=O)N2CCCCC2)C1` (stereo unspecified) it was -3.54% (inactive); in that of `COc1ccc(S(=O)(=O)N2CCN(C(=S)NCC3CCCO3)CC2)cc1OC` (stereo unspecified), -1.28% (inactive).
For `Cc1c(Cl)cccc1NC(=O)NCc1ccc(C)n1C` the value was -4% (inactive); for `NC1=NC(=O)C(Cc2cccc(Cl)c2)S1` (stereo unspecified), 13% (inactive); for `COc1cc(N2C(=O)CSC2=S)cc(OC)c1OC`, -3.84% (inactive).
For the molecule `CCC(=O)Nc1cccc(NC(=O)CSc2nnc(-c3ccc(NS(C)(=O)=O)cc3)n2C)c1`, the max response was -1.2% (inactive).
For `CS(=O)(=O)c1ccc2nc(NC(=O)CN3CCCCCC3)sc2c1` the value was -1.48% (inactive); for `O=C(CCS(=O)(=O)c1ccc(Br)cc1)NCCc1ccc(Cl)cc1`, -3.3% (inactive).
For `O=C(c1cccc([N+](=O)[O-])c1)N1CCN(C(=O)c2ccco2)CC1` the value was -0.729% (inactive).
For `Cc1ccc(C2CC(c3cccc(NS(C)(=O)=O)c3)=NN2S(C)(=O)=O)cc1` (stereo unspecified) the value was 45.1% (active).
With `CC(CNc1ccc([N+](=O)[O-])cc1)NC(=O)c1ccccc1Br` (stereo unspecified), the max response is -2.28% (inactive).
In the case of `CCS(=O)(=O)c1ccc2oc(SCC(=O)N3c4ccccc4CC3C)nc2c1` (stereo unspecified), the max response is -5.84% (inactive).
For `COC(=O)c1ccc(/C=N\n2c(C)nnc2C)cc1` the value was -2.39% (inactive).
On to `COc1ccc(C2(O)C(=O)Nc3ccccc32)cc1` (stereo unspecified), for which the max response is -3.25% (inactive).
For `O=C(CSc1ccc(-c2ccco2)nn1)NCc1ccc2c(c1)OCO2` the value was 3.12% (inactive); for `O=C(Cc1cccc2ccccc12)NNC(=O)Nc1ccc(Cl)cc1`, 28.4% (active); for `O=C(N/N=C\c1cc2c(cc1Cl)OCO2)c1ccc(Br)s1`, -4.62% (inactive).
For `O=C(CCC1CCN(C(=O)c2cccc(Cl)c2F)CC1)Nc1ccccc1` the value was 3.41% (inactive); for `COc1cc(OC)cc(C(=O)N[C@H](C(=O)Nc2nc3ccccc3[nH]2)C(C)C)c1`, 0.422% (inactive).
With `CC(C)(C)SCCSC1=CC(=O)CC(c2ccccc2)C1` (stereo unspecified), the max response is 48.7% (active).
For `Cc1noc(C)c1C(=O)NCCc1ccc(S(N)(=O)=O)cc1` the value was -1.04% (inactive); for `CCOc1ccc(N/C=C/C(=O)c2cc(OC)c(OC)c(OC)c2)cc1`, 3.1% (inactive).
For `CCC(=O)Nc1nnc(S(=O)(=O)N(CC(C)C)c2ccccc2)s1` the value was 10.1% (inactive).
Turning to `CC(NC(=O)C(=O)NN=C1CCC(C(C)(C)C)CC1)c1ccccc1` (stereo unspecified), the max response is 1.38% (inactive).
As for `COc1ccc(C(=O)NCCSc2ccccc2C)cc1`, the max response was 46% (active).
On to `N#CCSc1nc2ccc(N3CCOCC3)cc2c(=O)n1CCc1ccccc1`, for which the max response is 10.2% (inactive).
In the case of `CN(C)c1nnnn1-c1ccc(Cl)cc1` it was -4.44% (inactive).
For `O=c1[nH]c(CN2CCN(S(=O)(=O)c3ccc4c(c3)OCCO4)CC2)nc2sc3c(c12)CCCC3` the value was -1.21% (inactive); for `Fc1ccc2[nH]c3c(N4CCSCC4)ncnc3c2c1`, 5.04% (inactive); for `C[C@@H]1CC[C@@]2(OC1)O[C@H]1C[C@H]3[C@@H]4CC=C5C[C@@H](O)[C@H](O)C[C@]5(C)C4CC[C@]3(C)[C@H]1[C@@H]2C` (stereo partly specified), -6.07% (inactive).
In the case of `CCCc1ccc(-c2csc(NC(=O)Cc3cccs3)n2)cc1`, the max response was 22.9% (active).
For the molecule `O=C(Nn1c(-c2ccccc2)nc2ccccc2c1=O)c1ccc([N+](=O)[O-])cc1`, the max response was 1.01% (inactive).
As to `Brc1ccc(-c2csc(N/N=C/c3cccnc3)n2)cc1`, the max response was 19.4% (active).
In the case of `Cc1cc(C)cc(OCC(=O)NNC(=O)CCN2C(=O)c3ccccc3C2=O)c1` it was -0.614% (inactive); in that of `N#C/C(=C(/O)COC(=O)COc1ccc(Cl)cc1)c1nc2ccccc2[nH]1`, -7.7% (inactive).
For `CCCc1ccc(OCCNC(=O)c2ccco2)cc1` the value was 37.4% (active); for `O=c1[nH]c(-c2cccs2)nc2ccccc12`, 20% (inactive).
For `O=C(Cc1cccs1)Nc1nnc(SCc2ccc(F)cc2)s1` the value was -3.78% (inactive).
For `CC(=O)c1ccc(NC(=O)C(C)N(C)CC(=O)Nc2ccccc2Cl)cc1` (stereo unspecified), the max response is 5.03% (inactive).
For `CCN(CC)CCC(c1cc(OC)c(OC)c(OC)c1)c1c(OC)cc(OC)c2c(-c3ccccc3)cc(=O)oc12` (stereo unspecified) the value was -8.53% (inactive) and -14.6% (inactive); for `Cc1ccc(-c2csc(NC(=O)Cn3[nH]c(=O)c4ccccc4c3=O)n2)cc1`, 11.5% (inactive); for `Cc1ccccc1N1CCN(CC(=O)NCc2ccc(Cl)cc2)CC1`, -1.19% (inactive).
Take `O=C(Cc1cccs1)Nc1ccc([N+](=O)[O-])cc1`: the max response was -1.6% (inactive).
On to `Cc1cccc(N2C(=O)C3C(c4ccccc4)OC4(C(=O)c5ccccc5C4=O)C3C2=O)c1` (stereo unspecified), for which the max response was 7.54% (inactive).
For `Oc1oc(-c2ccccc2Br)nc1/C=N/c1ccccn1` the value was 34.5% (active).
